What all share (experiment): NCI-60 one-dose screen, 48 h (100 = growth as untreated, 0 = no growth, -100 = all killed)
Holding throughout (conditions): 10 µM unless noted

Assay [1] relates to T-47D breast.
Assay [2] deals with BT-549 breast.
Assay [3] has as its system MDA-MB-435 melanoma.
Assay [4] relates to SW-620 colon.
Assay [5] concerns MCF7 breast.
Assay [6] deals with HCT-116 colon.
Assay [7] has as its system HCC-2998 colon.
In assay [8] the test system is KM12 colon.

The panel holds about 83,000 compounds, 20% with a hit somewhere; the sample as a whole holds those more often.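 Interpretation: 100, growth as untreated; towards 0, rising growth inhibition; 0, no net growth; 0 to -100, cell death. Compounds scoring below 10 were considered active.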 Values without a mark were called inactive. Activity calls are given as the source filed them.

For `CC1(C)OC2C(CO[Si](C)(C)C(C)(C)C)OC(n3c(I)c(C#C[Si](C)(C)C)c(=O)[nH]c3=O)C2O1` (configuration not stated), the growth in assay [1] is 96.2%; in assay [2], 118%; in assay [3], 83%; in assay [4], -43% (active); in assay [5], 106%; in assay [6], 71%. In addition, the growth in assay [7] was -51% (active); in assay [8], 107%.
As to `CCc1c2c(nc3ccc(OC(=O)NCc4ccc(B5OC(C)(C)C(C)(C)O5)cc4)cc13)-c1cc3c(c(=O)n1C2)COC(=O)[C@]3(O)CC`, the growth was 4.82% (active) in assay [1]; 4.12% (active) in assay [2]; -35.2% (active) in assay [3]; 8.04% (active) in assay [4]; 2.39% (active) in assay [5]; 2.81% (active) in assay [6]. Further, the results for the growth in assay [7] and in assay [8] were -8.14% (active) and -5.38% (active), respectively.
Consider `CN1CCN(C(=O)c2c3c(n4ccccc24)C(=O)c2ncccc2C3=O)CC1`, for which the growth in assay [1] is 93.3%; in assay [2] it was 57.3%; in assay [3], 76.1%; in assay [4], 37.6%; in assay [5], 26.9%; in assay [6], 44.1%. In addition, the growth in assay [7] was 70.9%; in assay [8], 65.4%.
With `C=C(C)[C@@H]1CC=C2c3sc(-c4ccc(C)cc4)nc3C[C@@H](C)[C@]2(C)C1`, the growth in assay [1] was 95.4%; in assay [2], 109%; in assay [3] it was 101%; in assay [4] it was 103%; in assay [5], 96.9%; in assay [6], 105%. Moreover, the growth in assay [7] was 115%; in assay [8], 101%.
In the case of `Cc1ccc2[nH]c(=O)c3c(c2c1)OC(N)=C(C#N)C31c2cc(Br)ccc2-c2ccc(Br)cc21`, the growth in assay [1] was 39.4%; in assay [2], 82.5%; in assay [3], 59.7%; in assay [4], 40%; in assay [5], 34%; in assay [6], 67.8%. For the same molecule, the growth in assay [7] is 70.5%; in assay [8], 52.4%.
In the case of `Cc1c(O)cc(-c2cnc(N/N=C\c3ccc(Cl)cc3)s2)c(O)c1C`, the growth in assay [1] was -11.2% (active); in assay [2] it was 67.3%; in assay [3], 97.5%; in assay [4] it was 107%; in assay [5] it was 71.1%; in assay [6], 94.6%. For the same molecule, the growth in assay [7] is 111%; in assay [8], 86.5%.
In the case of `CC1CC2Oc3ccc(Cl)cc3C(=O)N2O1` (configuration not stated), the growth in assay [1] is 104%; in assay [2] it was 105%; in assay [3], 105%; in assay [4], 99.2%; in assay [5] it was 112%; in assay [6], 107%. Further, the growth in assay [7] is 97.5%; in assay [8], 107%.
As for `CCCCCCCCCCCCCCCCCCOc1ccccc1CC(=O)OCCC[N+](C)(C)C`, the growth in assay [1] was 72.3%; in assay [2], 102%; in assay [3] it was 58.3%; in assay [4], 40%; in assay [5] it was 46.5%; in assay [6] it was 64%. The growth in assay [7] was 37.2%; in assay [8], 76.1%.
With `Cc1cc(N2CCCC2)nc(NCc2cc(Nc3ccnc4cc(Cl)ccc34)ccc2F)n1`, the growth is -54.7% (active) in assay [1]; 55.2% in assay [2]; -96.1% (active) in assay [3]; -71.1% (active) in assay [4]; -56.1% (active) in assay [5]; -76.3% (active) in assay [6]. For the same molecule, the figures for the growth in assay [7] and in assay [8] were -74.9% (active) and -58.8% (active), respectively.
In the case of `O=C(NCCNc1cc(-c2cn(-c3ccccc3)nc2-c2cccc(O)c2)ccn1)Nc1ccccc1`, the growth in assay [1] was 45.9%; in assay [2], 52.9%; in assay [3] it was 93%; in assay [4], 84.5%; in assay [5] it was 78.4%; in assay [6], 53.2%. For the same molecule, the growth is 92.5% in assay [7] and 89.2% in assay [8].
As to `COc1ccc(-c2nc(SC(C)C)nc(NNC(N)=S)c2C#N)cc1`, the growth was 51.6% in assay [1]; 77.2% in assay [2]; -46.4% (active) in assay [3]; 22.2% in assay [4]; 30.7% in assay [5]; 75.1% in assay [6]. The growth is 63.7% in assay [7] and 39.2% in assay [8].
`Nc1n[nH]c2cc(F)c([C@@H]3Nc4c(F)cc5[nH]ncc5c4[C@H]4C5CCC(C5)[C@@H]34)cc12` (some centres not stated): the growth is 83.8% in assay [1]; -0.757% (active) in assay [2]; -33.4% (active) in assay [3]; 26.8% in assay [4]; 21.6% in assay [5]; -21.2% (active) in assay [6]. The growth in assay [7] is 7.27% (active); in assay [8] it was -40.5% (active).
`Cc1ccc(NS(=O)(=O)c2ccc3c(c2)C(=O)CC(c2ccc(C(=O)C(C)C)cc2)N3)cc1C` (configuration not stated): the growth in assay [1] is 39.8%; in assay [2], 65.6%; in assay [3] it was 58.3%; in assay [4], 70.5%; in assay [5], 37.4%; in assay [6], 54%. For the same molecule, the growth was 89.9% in assay [7] and 71.9% in assay [8].
`O=C1Nc2ccc(F)cc2C12Nc1cc(Cl)ccc1S2` (configuration not stated): the growth in assay [1] was 40%; in assay [2], 67.7%; in assay [3], 97.5%; in assay [4] it was 106%; in assay [5], 60.3%; in assay [6], 85.7%. Further, the growth was 99.5% in assay [7] and 90.5% in assay [8].

Values taken from PubChem BioAssay (NCI).
